GRIN3A LBD mod = NR3A (human) ligand-binding domain modulation; NR3A LBD differential scanning fluorimetry, Tm shift; 0% = protein alone, 100% = glycine-bound protein; 340,000 tested, 2.5% active; Tm shift relative to glycine control, % at 25 µM;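 active means melting temperature shift of at least 10% of the positive control shift, at one fixed dose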
FAS-TE inh = blocks the thioesterase domain of human fatty acid synthase; P49327; recombinant FAS-TE, OMFH fluorogenic substrate, fluorescence endpoint; inhibition, % at 15 µM; 360,000 tested, 0.67% active;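 active means compounds whose normalised, plate-corrected inhibition of enzyme fluorescence in the single-dose primary screen is 50% or more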;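 further: 0% = DMSO with enzyme and 100% = substrate without enzyme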
ADAM10 inh = ADAM10 inhibition, QFRET primary screen. O14672. recombinant ADAM10, EDANS/DABCYL FRET peptide cleavage, 3 h. inhibition, % at 7 µM. 370,000 tested, 0.62% active;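 active means inhibition above a per-campaign cutoff equal to the mean of compounds falling between control-based bounds plus 3 SD, cut at about 20% in these data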;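 further: 0% = DMSO wells while the 100% control is not disclosed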
ADAM17 inh = inhibitors of human ADAM17. recombinant ADAM17, EDANS/DABCYL FRET peptide cleavage. 370,000 tested, 0.83% active. P78536. inhibition, % at 6.95 µM. AID 720648;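 active means inhibition above the mean of compounds lying between control limits plus 3 SD, set per campaign, cut at about 8.5% in these data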;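 further: 0% = DMSO-only wells as the low control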
KLK7 zymogen act = activates the human kallikrein-7 zymogen | purified proKLK7, EDANS-DABCYL substrate fluorescence; 100% is mature enzyme control, 0% vehicle | activation, % at 7 µM | 370,000 tested, 0.9% active | AID 652039 | P49862;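 active means activation above the mean of all tested compounds plus 3 SD, computed per campaign excluding outliers beyond control limits, cut at about 13% in these data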
Target sequence (P49862 whole entry, looked up): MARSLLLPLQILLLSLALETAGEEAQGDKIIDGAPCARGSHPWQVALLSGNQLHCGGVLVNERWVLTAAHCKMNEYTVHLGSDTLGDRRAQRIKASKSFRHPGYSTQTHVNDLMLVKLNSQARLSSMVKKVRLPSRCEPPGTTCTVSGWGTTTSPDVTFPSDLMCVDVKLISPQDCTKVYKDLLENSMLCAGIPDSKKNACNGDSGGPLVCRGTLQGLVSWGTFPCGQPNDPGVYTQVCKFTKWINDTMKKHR
proKLK7 act conf = proKLK7 activation, confirmation; activation, % at 7 µM; 3,200 tested, 68% active; AID 686949; shares compounds with KLK7 zymogen act; purified proKLK7, EDANS-DABCYL substrate fluorescence; scaled: vehicle 0, mature enzyme 100;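 active means activation, as change over the incubation, above the mean of all tested compounds plus 3 SD, cut at about 13% in these data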
EDANS interfere = counter-screen for kallikrein-7 activators: EDANS-DABCYL optical interference; shares compounds with KLK7 zymogen act; EDANS-DABCYL substrate fluorescence interference, no enzyme, 4 h; solvent 0%, active enzyme control 100%; activation, % at 7 µM; 3,200 tested, 80% active; AID 686952;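 active means activation above the all-compound mean plus 3 SD, ignoring values outside control-based bounds, cut at about 4.8% in these data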;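 further: value is the 4 h activation minus the activation read at time zero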
Active calls of the source: *; i = inactive; x = not tested or not shown. Hits are enriched below; roughly 4.6% of the tested compounds scored in any of these assays.

SMILES	GRIN3A LBD mod	FAS-TE inh	ADAM10 inh	ADAM17 inh	KLK7 zymogen act	proKLK7 act conf	EDANS interfere
COC(=O)C1=C(C)N(Cc2ccc(C(F)(F)F)cc2)C(=NCc2ccc(C(F)(F)F)cc2)NC1c1ccccc1 (stereo unspecified)	x	x	1.5	-0.3	0.2	x	x
Cc1cccn2c(=O)c3cc(C(=O)NCCN4CCOCC4)c(=N)n(Cc4ccc(F)cc4)c3nc12	1.2	9.6	i	-445.1	16.7*	-12.0	-6.5
CC(=O)Oc1ccc2c(=O)c(-c3ccccc3)coc2c1	4.3	-0.9	-287.6	-101.7	89.6*	274.1*	247.1*
CN1CCSc2ccc(C(=O)NCc3ccccc3)cc21	-2.9	-2.0	i	i	42.9*	5.8	24.1*
COc1ccc(-n2c(O)c(/C=N/NS(=O)(=O)c3ccc(C)c([N+](=O)[O-])c3)c3ccccc3c2=O)cc1OC	4.7	1.5	-45.2	-5.0	15.1*	40.8*	43.6*
O=C(Nc1ccc(Br)cc1)OCCCN1CCC2(CCCCC2)C1=O	x	x	-23.9	0.1	0.9	x	x
CCOc1ccccc1Oc1c(C)oc2c(CN3CCN(C)CC3)c(O)ccc2c1=O	-0.5	-3.6	i	i	77.3*	76.8*	74.3*
NC(=O)c1cccc(S(=O)(=O)N2CCCCC2)c1	-1.6	-4.5	-7.2	0.4	-0.6	x	x
O=S1(=O)c2ccc(Br)cc2OC[C@@H](Cc2ccccc2)N1Cc1cn(Cc2ccc(C(F)(F)F)cc2)nn1	x	x	5.3	-2.7	-0.3	x	x
COc1ccc2c(c1)c1ncn(CCCN3CCOCC3)c(=O)c1n2C	2.0	-7.1	i	i	14.6*	10.9	20.2*
Cn1c(=O)c2cc(NC(=S)NC3CC3)ccc2n1Cc1ccccc1	x	-4.6	i	-234.7	16.3*	10.3	13.8*
O=C(Nc1ccccc1Oc1ccccc1)NC1CCCCN(Cc2ccc(Cl)cc2)C1=O (stereo unspecified)	x	x	0.0	0.0	0.3	x	x
COc1ccc(-c2coc3cc(OC(C)=O)ccc3c2=S)cc1	-3.2	-0.9	-265.1	-78.5	50.6*	93.4*	77.1*
Cc1c(CCC(=O)NCCCN2CCCC2=O)c(=O)oc2cc(O)ccc12	-1.1	-7.5	i	i	72.9*	64.8*	83.7*
COC(=O)[C@H](CC(C)C)N1Cc2nnn(CC3CCCCC3)c2-c2cc(F)ccc2S1(=O)=O	x	x	4.2	1.6	0.4	x	x
CCOC(=O)N1CCN(C(=O)C[C@@H]2C(=O)N(Cc3ccc(OC)cc3)C3=CCN(C(=O)OC(C)(C)C)C[C@]32C(=O)OCC)CC1	x	x	-9.4	-4.4	0.8	x	x
CC1(C)OC(=O)C2=C(CC(CCc3ccccc3)OC2CCc2ccccc2)O1 (stereo unspecified)	x	x	3.4	1.2	-0.5	x	x
COc1ccc(-c2cc3ccc(OCC(=O)NCC4CCC(C(=O)O)CC4)cc3oc2=O)cc1 (stereo unspecified)	-1.9	-3.8	i	i	63.5*	53.9*	73.7*
C=CCNC(=O)c1cc2cc(Cl)ccc2nc1N	x	-5.7	i	-201.3	18.4*	15.7*	14.4*
O=Cc1ccc(/C=C2\c3ccccc3C(=O)N2c2ccccc2)o1	x	x	-78.1	-13.8	33.9*	62.4*	59.4*
CCCN(CC1CC1)C(=O)CSc1nnc(-c2ccncc2)n1-c1ccc(OC)cc1	x	x	-2.2	-0.9	1.3	x	x
C=CCc1c(O)c(CC)cc2c(C)cc(=O)oc12	0.5	-5.8	i	i	90.1*	60.5*	65.8*
COc1cc2c(cc1OC)C(C(=O)O)C(c1ccc3c(c1)OCO3)N(C)C2=O (stereo unspecified)	x	x	3.4	0.7	0.0	x	x
O=C(NCc1cccs1)c1cc(-c2ccccc2)nc2ccccc12	-18.9	22.5	-13.0	2.0	0.0	x	x
O=C1Nc2ccc(S(=O)(=O)N3CCOCC3)c3cccc1c23	0.2	-3.5	i	-212.4	34.5*	58.4*	56.6*
SMILES	GRIN3A LBD mod	FAS-TE inh	ADAM10 inh	ADAM17 inh	KLK7 zymogen act	proKLK7 act conf	EDANS interfere
O=C1c2ccccc2NC(c2ccc(F)cc2)N1Cc1ccco1 (stereo unspecified)	4.2	-2.9	i	-372.6	14.6*	10.6	19.3*
CCC(=O)c1cc2c(C)cc(=O)oc2c(C)c1OC(=O)C(C)C	-6.6	3.9	-21.4	-5.4	139.3*	154.9*	178.7*
COc1cc2c(cc1NC(=O)CSc1nnc(-c3cccc(Cl)c3)n1Cc1ccco1)oc1ccccc12	x	x	-7.6	-1.2	0.3	x	x
Cc1ccc(CN2CCCCC(NC(=O)Nc3cccc([N+](=O)[O-])c3)C2=O)cc1 (stereo unspecified)	x	x	2.3	-2.7	-0.5	x	x
COc1ccc(-n2c(SCC(=O)Nc3ccccc3-c3ccccc3)nnc2-c2ccccc2)cc1	x	x	17.5	7.6	-0.4	x	x
CC(C)OC(=O)CC(=O)CSc1nc2c(cc1C#N)CCCCCC2	-2.4	16.4	-93.9	-16.2	17.9*	70.1*	76.8*
CCOC(=O)N1CCN(C(=O)C[C@H]2C[C@@]3(C(=O)OC)C(=C[C@H](C(C)C)O[C@@H]3C3CC3)N(Cc3ccccc3)C2=O)CC1	x	x	0.0	3.0	-0.4	x	x
CCC1CCCCN1C(=O)n1ncc(C(O)(c2ccccc2)c2ccccc2)n1 (stereo unspecified)	x	x	0.8	0.3	x	x	x
CC1=C2NC(N)=[N+](CC3CC3)C(Cc3ccccc3)[C@@H]2n2c(=O)n(-c3ccccc3)c(=O)n2C1 (stereo partly specified)	x	x	-8.5	-4.7	-0.2	x	x
O=Nc1ccccn1	x	x	-29.9	-5.6	1.1	x	x
COc1ccc(C2NC(=O)c3ccccc3N2)cc1COc1ccc(NC(C)=O)cc1 (stereo unspecified)	x	x	i	-359.6	x	x	x
COCCCNC(=O)C[C@H]1C[C@@]2(C(=O)OC)C(=C[C@H](C3CCCC3)O[C@@H]2C)N(CCc2ccc(OC)c(OC)c2)C1=O	x	x	3.5	0.7	-0.2	x	x
COC(=O)C1CN(Cc2cn(Cc3ccc(OC)cc3)nn2)CCS(=O)(=O)N1Cc1ccc(Cl)cc1 (stereo unspecified)	x	x	-1.2	-1.1	0.4	x	x
O=C1CCN2C=Nc3cccc4ccc1c2c34	2.1	-203.1	-230.3	-74.6	55.5*	68.4*	65.7*
C=CCC[C@H](Cc1ccc(F)cc1)C(=O)OC[C@@H](C)NC(=O)[C@H](CC=C)CC(=O)N(CCO)Cc1ccccc1	-1.5	17.9	9.0	2.3	-0.1	x	x
NC(=O)c1c(N)[nH]c(C(=O)c2ccccc2)c1-c1ccc(Br)cc1	x	x	-11.4	-4.7	0.3	x	x
COc1cccc(Oc2coc3c(CN4CCOCC4)c(O)ccc3c2=O)c1	-0.4	-6.4	i	i	180.9*	63.9*	61.3*
COc1ccc(-c2cn3cccnc3n2)cc1NS(=O)(=O)c1ccccc1	-16.0	6.4	-273.3	-70.5	16.3*	4.3	5.2*
COc1ccc(Cn2cc(CN3CC=CS3(=O)=O)nn2)cc1	x	x	-4.8	-5.5	0.2	x	x
CN1/C(=N\O)c2cccc3cccc1c23	-0.8	-7.0	-230.0	-81.9	20.8*	40.1*	50.6*
O=S1(=O)CC2c3ccc(F)cc3CN2CN1CCc1ccccc1 (stereo unspecified)	x	x	0.4	2.9	-0.9	x	x
O=C1Nc2ccccc2/C1=C/c1cnc(-c2ccccc2)[nH]1	2.5	-45.5	6.0	-0.5	20.1*	40.0*	53.6*

High-throughput results from PubChem BioAssay.
